Reference: PubChem BioAssay AID504336 (NMMLSC, 2011)
Several values for one entry are separate records, joined by “and”; a condition that tells them apart may be missing. Equal entries are not always repeated. Activity calls are given as the source filed them.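 The calls were made as follows: active = compounds whose GFP signal falls below 65% of the DMSO control level; inconclusive = fewer than 70 yeast cells counted in the well; inactive = the rest.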

test: TOR branch reporter RPL19A-GFP response – cell-based, S. cerevisiae, third cherry pick, flow cytometry, confirmation (AID 504336);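 also: median GFP fluorescence of all gated yeast cells by flow cytometry; ratio of well median fluorescence to plate mean of DMSO wells with DMSO = 100%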; conditions: S. cerevisiae RPL19A-GFP strain, 3 h, at 10 µM, hits give low values

SMILES	GFP response relative to DMSO
Cc1cccc(Nc2cc(=O)[nH]c(=O)[nH]2)c1C	98.5% (inactive)
O=C(Nc1ccccc1)ON=C1c2ccccc2-c2ccccc21	92.3% (inactive)
Cc1cc(C)c2ccc(C(=O)O)nc2c1O	98.5% (inactive)
Cn1c(NCCCO)nc2c(c1=O)C1(CCCCC1)Cc1ccccc1-2	102% (inactive)
Cn1cccc1C(=O)Nc1nc(-c2ccccn2)cs1	102% (inactive)
CNc1nc(C)c([N+](=O)[O-])c(Nc2ccc(OC)cc2)n1	102% (inactive)
COc1cccc(N/C=C/C(=O)c2ccc(Cl)cc2)c1	101% (inactive)
CC(=O)NC(C)c1cc(Cl)c2cccnc2c1O (configuration not stated)	99.1% (inactive)
COc1ccccc1Nc1nc(NCCO)nc(N)c1[N+](=O)[O-]	102% (inactive)
Cc1ccc(NN2C(=O)C=C(c3ccccc3)C2=O)cc1	61.2% (active)
O=C(O)c1ccc2cccc(O)c2n1	102% (inactive)
COc1ccccc1OCc1cc(C(=O)N2CCN(C)C(c3ccccc3)C2)no1 (configuration not stated)	101% (inactive)
COCCCNc1nc(N)c([N+](=O)[O-])c(Nc2cc(OC)ccc2OC)n1	101% (inactive)
COc1ccccc1-c1cc(C(F)(F)F)nc(S(=O)(=O)CCCC(=O)NC(C)C)n1	94.4% (inactive) and 99.1% (inactive)
COCCNc1nc(N)c([N+](=O)[O-])c(Nc2ccc(F)cc2)n1	100% (inactive)
CCc1c(C)nc2c(OC)cccc2c1Cl	102% (inactive)
Nn1cnc2c(c1=O)C1(CCCCC1)Cc1ccccc1-2	101% (inactive)
